49 compounds from PubChem BioAssay (NCATS) can be followed below.

Experiment [1] can be described thus: Viability qHTS for spleen associated tyrosine kinase inhibitor (SYKi) naive MV4-11 cells (AID 1963823). Note: nearly all actives have a fitted effect of over 40% in size. To be noted: MV4-11 AML viability, CellTiter-Glo luminescence, 72 h; series mostly up to 45 µM. The method, boiled down:
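Compounds were dispensed acoustically onto plates, MV4-11 cells (SYKi-naive) added at 500 per well, and plates incubated 72 hr at 37 C. CellTiter-Glo was added and luminescence measured after 10 min.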
A general note: qHTS replaces the single test concentration by a dilution series.

Experiment [2] in a line: Viability qHTS for spleen associated tyrosine kinase inhibitor (SYKi) drug resistant MV4-11 cells (AID 1963824). Note: nearly all actives have a fitted effect of over 35% in size. The settings on record: SYKi-resistant MV4-11 viability, CellTiter-Glo, 72 h; series mostly up to 45 µM. The method, boiled down:
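SYK-inhibitor-resistant MV4-11 AML cells were seeded at 500 per well onto compound and cultured 72 hours (37 °C, 5% CO2). CellTiter-Glo was then added, and after 10 min at room temperature, luminescence gave viability.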

Records with an inconclusive call do not appear. A number with no mark means an inactive call. Activity calls are given as the source filed them. Calls come from the whole dose curve; as a rule, active = well fitted cell-killing curve with a large enough effect; inconclusive = small, poorly fitted or top-dose-only effect, or effect the other way; inactive = no such curve, though single readings can be large or run the other way.
Potency is the fitted concentration of half-maximal effect.

Take `COc1cc(O)cc(C)c1C(=O)O[C@H]1[C@@H](O)[C@@H](n2ccc(=O)[nH]c2=O)O[C@@H]1CO`: the Potency entry in experiment [1] and in experiment [2] was “inactive” each time.
`Cc1ccccc1NC(=O)Nc1ccc(CC(=O)N(C)[C@@H](CC(C)C)C(=O)NCC[C@H](NC(=O)[C@@H]2CCCN2S(=O)(=O)c2cc(Cl)cc(Cl)c2)C(=O)O)cc1`: the Potency result in experiment [1] and in experiment [2] was “inactive” throughout.
Consider `C[C@@H]1C(=O)O[C@H](C)[C@H]1CC(=O)[C@](C)(O)[C@H]1CC[C@@]2(O)C3=CC(=O)[C@@H]4C[C@@H](O)[C@@H](O)C[C@]4(C)C3CC[C@]12C` (stereo partly drawn), for which the Potency result in experiment [1] and in experiment [2] was “inactive” throughout.
As for `NC(=O)c1ccccc1Nc1ccnc(Nc2cccc(O)c2)n1`, the Potency is 0.372 µM (active) in experiment [1] and 0.326 µM (active) in experiment [2].
On the same counts, the results for `CC(=O)O[C@@H]1[C@@H](O)[C@H](O[C@H]2CC[C@]34C[C@]35CC[C@]3(C)[C@@H]([C@@]6(C)CC[C@@H](C(C)(C)O)O6)[C@@H](O)C[C@@]3(C)[C@@H]5C[C@H](O[C@@H]3O[C@H](CO)[C@@H](O)[C@H](O)[C@H]3O)[C@H]4C2(C)C)OC[C@H]1O` are “inactive” and “inactive”.
On the same counts, the results for `O=C(CC12CC3CC(CC(C3)C1)C2)Nc1cccc2nc(NCCNCCO)ccc12` are 18.6 µM (active) and 16.4 µM (active).
On the same counts, the results for `CC1=CC(=O)CC(C)(C)C1/C=C/C(C)OC1OC(COC2OCC(O)C(O)C2O)C(O)C(O)C1O` (stereo not drawn) are “inactive” and “inactive”.
Consider `C[C@H]1CC[C@@]2(OC1)O[C@H]1CC3C4CC[C@H]5C[C@@H](O)[C@H](O)C[C@]5(C)C4=CC(=O)[C@]3(C)[C@H]1[C@@H]2C` (stereo partly drawn), for which the Potency result in experiment [1] and in experiment [2] was “inactive” in each case.
Regarding `COC(=O)[C@]12C(=O)C(C)=C(O)[C@@]1(C)C(C)=CC1[C@@]34CC[C@@H](OC(C)=O)C(C)(C)C3[C@H](C[C@]12C)OC4=O` (stereo partly drawn), the Potency result in experiment [1] and in experiment [2] was “inactive” each time.
For `CN1CC[C@@H](c2c(O)cc(O)c3c(=O)cc(-c4ccc(C(F)(F)F)cc4Cl)oc23)[C@@H]1CO`, the Potency in experiment [1] is 16.4 µM (active); in experiment [2], 18.4 µM (active).
Take `O=C(Nc1cccc(C(F)(F)F)c1)c1ccccc1NCc1ccncc1`: the figures for the Potency in experiment [1] and in experiment [2] were 8.2 µM (active) and 9.2 µM (active), respectively.
`COC(=O)C1=C[C@@H](O)[C@@H](O)[C@H](O[C@@H]2O[C@H](CO)[C@@H](O)[C@H](O)[C@H]2OC(=O)/C=C/c2ccccc2)C1`: the Potency result in experiment [1] and in experiment [2] was “inactive” each time.
`C[C@@H]1CN(CCCn2c3ccccc3c3ccccc32)C[C@H](C)N1`: the Potency in experiment [1] was 23.7 µM (active); in experiment [2], 26.6 µM (active).
Turning to `Cc1cncc2cccc(S(=O)(=O)N3CCCNC[C@@H]3C)c12`, the figures for the Potency in experiment [1] and in experiment [2] were 3.66 µM (active) and 9.2 µM (active), respectively.
On the same counts, the results for `CC1C(=O)OCC2=CCN3CCC(OC(=O)C(C)(O)C1(C)O)C23` (stereo not drawn) are “inactive” and “inactive”.
On to `COc1nc2ccc(Br)cc2cc1[C@@H](c1ccccc1)[C@@](O)(CCN(C)C)c1cccc2ccccc12`, for which the Potency in experiment [1] was 6.51 µM (active); in experiment [2], 9.2 µM (active).
On the same counts, the results for `Cc1[nH]nc(C(F)(F)F)c1Cc1sc2c(c1C(=O)N1C[C@](C)(O)CO1)c(=O)n(C)c(=O)n2C(C)C` are “inactive” and “inactive”.
On to `Cc1ccc(OCCSc2ncccn2)c(Br)c1`, for which the Potency entry in experiment [1] and in experiment [2] was “inactive” throughout.
Regarding `N#Cc1cc([N+](=O)[O-])c2sc(C(N)=O)[n+]([O-])c2c1`, the Potency in experiment [1] was 1.84 µM (active); in experiment [2] it was 1.64 µM (active).
On the same counts, the results for `CNc1nc(NCc2ccc(NS(C)(=O)=O)cc2Cl)cc(-c2ccccn2)n1` are 20.6 µM (active) and 23.1 µM (active).
On the same counts, the results for `O=C(/C=C/c1ccccc1)OC[C@H]1O[C@@H](OC(=O)c2cc(O)c(O)c(O)c2)[C@H](O)[C@@H](O)[C@@H]1O` are “inactive” and “inactive”.
Turning to `C/C(=N\N=C(N)N)c1ccc(NC(=O)Nc2ccc(/C(C)=N/N=C(N)N)cc2)cc1`, the Potency in experiment [1] is 2.06 µM (active); in experiment [2], 0.731 µM (active).
Turning to `OCc1ccc(O[C@@H]2O[C@H](CO)[C@@H](O)[C@H](O)[C@H]2O)cc1`, the Potency result in experiment [1] and in experiment [2] was “inactive” each time.
As for `COc1ccc(/C=C/C(=O)O[C@H]2[C@H](O[C@H]3[C@@H]4C=CO[C@@H](O[C@@H]5O[C@H](CO)[C@@H](O)[C@H](O)[C@H]5O)[C@@H]4[C@@]4(CO)O[C@@H]34)O[C@@H](C)[C@H](O)[C@H]2OC(C)=O)cc1`, the Potency result in experiment [1] and in experiment [2] was “inactive” throughout.
For the compound `CCN[C@@H]1C[C@H](N)[C@@H](O[C@H]2OC(CN)=CC[C@H]2N)[C@H](O)[C@H]1O[C@H]1OC[C@](C)(O)[C@H](NC)[C@H]1O`, the Potency result in experiment [1] and in experiment [2] was “inactive” throughout.
Turning to `CO[C@H]1/C=C/C=C/C=C/C[C@H](OC(=O)[C@@H](C)NC(=O)C2CCCCC2)[C@H](C)[C@@H](O)/C(C)=C/CCc2cc(O)cc(c2)NC(=O)C1`, the results for the Potency in experiment [1] and in experiment [2] were 0.0968 µM (active) and 0.109 µM (active), respectively.
For the compound `C/C(CO)=C1/CCC23COC(C2)C(O)(C(=O)O)CCC13` (stereo not drawn), the Potency entry in experiment [1] and in experiment [2] was “inactive” in each case.
For `CC1(C)CC[C@]2(C(=O)O[C@@H]3O[C@H](CO)[C@@H](O)[C@H](O)[C@H]3O)CC[C@]3(C)C(=CCC4[C@@]5(C)CC[C@H](O[C@@H]6O[C@H](C(=O)O)[C@@H](O)[C@H](O)[C@H]6OC6OC(CO)C(O)C(O)C6O)C(C)(C)C5CC[C@]43C)[C@@H]2C1` (stereo partly drawn), the viability (% of control) in experiment [1] is 89.4% [at 9.25 µM]. Moreover, the viability, % of control in experiment [2] is 91% [at 9.25 µM].
Take `N#Cc1ccc2[nH]cc(CCCCN3CCN(c4ccc5oc(C(N)=O)cc5c4)CC3)c2c1`: the Potency in experiment [1] is 11.6 µM (active); in experiment [2] it was 18.4 µM (active).
On the same counts, the results for `CCOc1ccc(Cc2nc(-c3c(C)nc4ccccn34)cs2)cc1` are 0.0366 µM (active) and 0.0184 µM (active).
The like results for `CC(C)O[C@@H]1O[C@H](CO)[C@@H](O)[C@H](O)[C@H]1O` were, in that order, “inactive” and “inactive”.
With `OC[C@@]1(O)CO[C@@H](OC[C@H]2O[C@@H](OCc3ccccc3)[C@H](O)[C@@H](O)[C@@H]2O)[C@@H]1O`, the Potency result in experiment [1] and in experiment [2] was “inactive” in each case.
With `CCc1cccc(CC)c1-n1c(C=C(C)C)c(C(=O)N2CCNCC2)cc(-c2nc(-c3ccc(C(F)(F)F)cc3)cs2)c1=O`, the Potency result in experiment [1] and in experiment [2] was “inactive” in each case.
As for `CC1=C2C(=O)C=C(CO[C@@H]3O[C@H](CO)[C@@H](O)[C@H](O)[C@H]3O)[C@@H]2[C@H]2OC(=O)[C@H](C)[C@@H]2[C@@H](O)C1`, the Potency result in experiment [1] and in experiment [2] was “inactive” each time.
In the case of `CC1=CC(=O)C2C(C)(C)CCC[C@]2(C)[C@H]1CO` (stereo partly drawn), the Potency result in experiment [1] and in experiment [2] was “inactive” throughout.
As to `CC(=O)O[C@@H]1[C@H](O[C@@H]2OC[C@](O)(CO)[C@H]2O)[C@@H](O[C@@H]2O[C@@H](C)[C@H](O)[C@@H](O[C@@H]3O[C@H](CO)[C@@H](O)[C@H](O)[C@H]3O)[C@H]2O)[C@H](OC(=O)[C@]23CCC(C)(C)C[C@H]2C2=CCC4[C@@]5(C)C[C@H](O)[C@H](O[C@@H]6O[C@H](C(=O)O)[C@@H](O)[C@H](O)[C@H]6O)[C@@](C)(C(=O)O)C5CC[C@@]4(C)[C@]2(C)CC3)O[C@@H]1C` (stereo partly drawn), in experiment [1], the viability (% of control) was 95.7% [at 9.25 µM]. The viability, % of control in experiment [2] is 95.1% [at 9.25 µM].
On to `CN(CCCN1c2ccccc2CCc2ccccc21)CC(=O)c1ccc(Cl)cc1`, for which the Potency in experiment [1] was 23.7 µM (active); in experiment [2] it was 13.3 µM (active).
The like results for `O=C(Nc1ccccc1)N1CCN(c2nc(-c3ccccc3)ns2)CC1` were, in that order, 14.6 µM (active) and 16.4 µM (active).
On to `CCN(Cc1cccnc1)C(=O)CN(c1ccc(OC)nc1)S(=O)(=O)c1ccccc1C`, for which the Potency entry in experiment [1] and in experiment [2] was “inactive” in each case.
`O=C1N=C(O)S/C1=C\c1ccc2nccnc2c1`: the Potency in experiment [1] and in experiment [2] was 13 µM (active) throughout.
For `CC(=O)O[C@H]1CC(C)(C)CC2[C@]13CO[C@@]21CCC2[C@@]4(C)CC[C@H](O[C@@H]5OC[C@H](O[C@@H]6O[C@H](CO)[C@@H](O)[C@H](O)[C@H]6O[C@@H]6OC[C@@H](O[C@@H]7O[C@H](CO)[C@@H](O)[C@H](O)[C@H]7O)[C@H](O)[C@H]6O)[C@H](O)[C@H]5O[C@@H]5O[C@H](CO)[C@@H](O)[C@H](O)[C@H]5O)[C@@](C)(CO)C4CC[C@@]2(C)[C@]1(C)C[C@H]3O` (stereo partly drawn), the Potency was 1.55 µM (active) in experiment [1] and 1.23 µM (active) in experiment [2].
As to `COc1cc2ncnc(Nc3ccc(O)cc3)c2cc1OC`, the Potency in experiment [1] is 3.26 µM (active); in experiment [2] it was 7.31 µM (active).
On the same counts, the results for `CN(C)CCCn1cc(C2=C(c3c[nH]c4ccccc34)C(=O)NC2=O)c2ccccc21` are 0.0731 µM (active) and 0.116 µM (active).
As for `C/C=C/C=C/C(O)=C1\C(O)=C(C)C(=O)[C@@]2(C)OC(=O)[C@@](C)(NC(=O)/C=C/C(=O)O)[C@@H]12`, the Potency entry in experiment [1] and in experiment [2] was “inactive” in each case.
In the case of `Cc1cc(C(=O)N2Cc3cnn(C)c3Nc3ccccc32)ccc1CNC(=O)N1CCN(Cc2cc(O)cc(O)c2)CC1`, the Potency entry in experiment [1] and in experiment [2] was “inactive” each time.
Regarding `CS(=O)(=O)c1ccc([C@@H](CC2CCCC2)C(=O)Nc2nccs2)cc1`, the figures for the Potency in experiment [1] and in experiment [2] were 8.33 µM (active) and 7.42 µM (active), respectively.
On the same counts, the results for `CN1CCC(c2c(O)cc(O)c3c(=O)cc(-c4ccccc4Cl)oc23)C(O)C1` (stereo not drawn) are 0.259 µM (active) and 0.206 µM (active).
The like results for `CC1CCC2(OC1)OC1CC3C4CC=C5CC(O)CC(O[C@@H]6OC[C@@H](O)[C@H](O)[C@H]6O)C5(C)C4CCC3(C)C1(O)C2C` (stereo partly drawn) were, in that order, “inactive” and “inactive”.
Consider `CCC1=CC2CN(C1)Cc1c([nH]c3ccccc13)[C@@](C(=O)OC)(c1cc3c(cc1OC)N(C)[C@H]1[C@@](O)(C(=O)OC)[C@H](OC(C)=O)[C@]4(CC)C=CCN5CC[C@]31[C@@H]54)C2` (stereo partly drawn), for which the figures for the Potency in experiment [1] and in experiment [2] were 0.0252 µM (active) and 0.0126 µM (active), respectively.
